Experimental findings from article PMC7862700, “An all-to-all approach to the identification of sequence-specific readers for epigenetic DNA modifications on cytosine” are described below.

Holding throughout (test): DAPPL (digital affinity profiling via proximity ligation, sequencing); 10 mM Tris-HCl pH 7.5, 50 mM NaCl, 1 mM DTT, 4% glycerol, room temperature, 30 min; GST-TFs on glutathione beads, 16-mer random dsDNA library, 0.1% formaldehyde crosslink after washing; high values mean tight binding
What all share (settings): protein: recombinant; tags: N-terminal GST; dsDNA, one strand shown

For one test, the target named is T1, ELK1 (Homo sapiens, UniProt P19419 1-428).
T1 sequence: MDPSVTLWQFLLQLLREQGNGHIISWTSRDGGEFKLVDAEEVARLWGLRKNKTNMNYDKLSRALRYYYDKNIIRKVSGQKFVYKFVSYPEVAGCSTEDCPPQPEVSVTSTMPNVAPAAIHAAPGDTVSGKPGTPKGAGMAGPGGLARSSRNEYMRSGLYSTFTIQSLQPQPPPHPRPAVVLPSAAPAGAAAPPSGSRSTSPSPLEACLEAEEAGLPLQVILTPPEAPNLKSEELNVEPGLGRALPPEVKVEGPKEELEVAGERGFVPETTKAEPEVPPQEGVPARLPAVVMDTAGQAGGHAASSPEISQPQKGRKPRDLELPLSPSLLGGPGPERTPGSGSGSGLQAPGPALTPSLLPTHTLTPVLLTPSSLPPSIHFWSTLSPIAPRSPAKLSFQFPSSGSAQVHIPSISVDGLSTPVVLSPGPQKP
In short, it runs like this: (§1)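 A tag-only sample was pooled with DNA-barcoded human transcription factors that had been expressed in yeast as GST fusions and captured on glutathione beads. The pools were incubated for 30 min at room temperature with 200 nmole of a random double-stranded 16-mer DNA library in Tris/NaCl/DTT/glycerol buffer, then washed, crosslinked with 0.1% formaldehyde, proximity-ligated (BsaI/T4 ligase, 1 h, 37 °C), PCR-amplified and sequenced on an Illumina NextSeq500. Binding signal is each hexamer's read frequency for a factor divided by its frequency for the tag-only sample.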

The next test concerns the target T2, GABPA (Homo sapiens, UniProt Q06546 1-454).
T2 sequence: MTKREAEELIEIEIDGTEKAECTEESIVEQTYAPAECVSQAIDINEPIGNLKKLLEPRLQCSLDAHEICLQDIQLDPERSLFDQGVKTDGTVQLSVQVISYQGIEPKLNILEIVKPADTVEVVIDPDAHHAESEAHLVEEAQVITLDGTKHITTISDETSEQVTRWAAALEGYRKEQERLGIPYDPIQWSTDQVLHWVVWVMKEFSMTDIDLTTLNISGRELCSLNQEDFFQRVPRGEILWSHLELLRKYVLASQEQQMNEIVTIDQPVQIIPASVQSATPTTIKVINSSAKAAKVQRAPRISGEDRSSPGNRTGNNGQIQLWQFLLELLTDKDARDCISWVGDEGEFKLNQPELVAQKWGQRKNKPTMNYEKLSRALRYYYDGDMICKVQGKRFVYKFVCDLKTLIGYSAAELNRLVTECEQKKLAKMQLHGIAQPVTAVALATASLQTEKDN
In short, it runs like this:
as §1

In another test the target is ELF1 (Homo sapiens, UniProt P32519 1-619). In short, it runs like this: as §1
A further test concerns the target T3, EHF (Homo sapiens, UniProt Q9NZC4 1-300).
T3 sequence: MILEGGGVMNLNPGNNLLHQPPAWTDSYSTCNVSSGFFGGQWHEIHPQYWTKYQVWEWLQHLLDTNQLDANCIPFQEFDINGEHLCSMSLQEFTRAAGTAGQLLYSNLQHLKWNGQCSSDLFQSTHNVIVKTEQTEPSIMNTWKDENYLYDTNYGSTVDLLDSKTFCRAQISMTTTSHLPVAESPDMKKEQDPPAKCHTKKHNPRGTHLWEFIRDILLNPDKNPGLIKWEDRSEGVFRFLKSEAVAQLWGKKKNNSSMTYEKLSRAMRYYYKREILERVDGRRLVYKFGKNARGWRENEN
In short, it runs like this:
as §1

In the next test the target is SPIB (Homo sapiens, UniProt Q01892 1-262). In short, it runs like this:
as §1

For the next test, the target named is T4, ELK3 (Homo sapiens, UniProt P41970 1-407).
T4 sequence: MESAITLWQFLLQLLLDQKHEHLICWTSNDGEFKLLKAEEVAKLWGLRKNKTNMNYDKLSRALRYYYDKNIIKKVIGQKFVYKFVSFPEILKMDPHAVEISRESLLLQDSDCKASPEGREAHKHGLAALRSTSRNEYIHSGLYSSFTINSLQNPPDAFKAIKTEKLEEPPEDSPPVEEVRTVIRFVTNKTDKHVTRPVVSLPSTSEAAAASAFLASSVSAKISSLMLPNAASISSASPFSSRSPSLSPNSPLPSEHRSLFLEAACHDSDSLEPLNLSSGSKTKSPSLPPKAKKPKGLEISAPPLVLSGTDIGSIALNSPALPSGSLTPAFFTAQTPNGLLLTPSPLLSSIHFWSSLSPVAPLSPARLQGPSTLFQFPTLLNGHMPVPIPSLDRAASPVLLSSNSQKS
The essentials: as §1

A further test concerns the target T5, SPIC (Homo sapiens, UniProt Q8N5J4 1-248).
T5 sequence: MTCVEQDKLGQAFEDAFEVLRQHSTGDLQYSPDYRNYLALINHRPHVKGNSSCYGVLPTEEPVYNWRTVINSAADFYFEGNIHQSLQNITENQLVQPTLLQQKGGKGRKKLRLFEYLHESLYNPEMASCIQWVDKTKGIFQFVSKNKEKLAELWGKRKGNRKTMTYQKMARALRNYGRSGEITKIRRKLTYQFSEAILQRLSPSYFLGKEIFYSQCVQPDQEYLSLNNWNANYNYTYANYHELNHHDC
In short, it runs like this: as §1

For another test, the target named is ELF4 (Homo sapiens, UniProt Q99607 1-663). In short, it runs like this: as §1
The target in the next test is T6, ELK4 (Homo sapiens, UniProt P28324-2 1-405).
T6 sequence: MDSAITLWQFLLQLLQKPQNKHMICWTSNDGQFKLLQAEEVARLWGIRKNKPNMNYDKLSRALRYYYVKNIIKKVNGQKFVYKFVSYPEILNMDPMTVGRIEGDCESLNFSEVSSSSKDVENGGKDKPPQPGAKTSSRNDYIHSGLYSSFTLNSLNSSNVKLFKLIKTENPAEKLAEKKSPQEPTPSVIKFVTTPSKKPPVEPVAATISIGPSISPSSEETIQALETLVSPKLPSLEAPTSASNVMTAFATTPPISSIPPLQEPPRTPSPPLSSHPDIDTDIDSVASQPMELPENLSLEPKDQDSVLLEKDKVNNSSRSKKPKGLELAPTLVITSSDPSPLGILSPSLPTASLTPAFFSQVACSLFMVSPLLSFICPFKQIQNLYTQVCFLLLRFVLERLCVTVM
In short, it runs like this:
as §1

A further test deals with T7, ERF (Homo sapiens, UniProt P50548 1-548).
T7 sequence: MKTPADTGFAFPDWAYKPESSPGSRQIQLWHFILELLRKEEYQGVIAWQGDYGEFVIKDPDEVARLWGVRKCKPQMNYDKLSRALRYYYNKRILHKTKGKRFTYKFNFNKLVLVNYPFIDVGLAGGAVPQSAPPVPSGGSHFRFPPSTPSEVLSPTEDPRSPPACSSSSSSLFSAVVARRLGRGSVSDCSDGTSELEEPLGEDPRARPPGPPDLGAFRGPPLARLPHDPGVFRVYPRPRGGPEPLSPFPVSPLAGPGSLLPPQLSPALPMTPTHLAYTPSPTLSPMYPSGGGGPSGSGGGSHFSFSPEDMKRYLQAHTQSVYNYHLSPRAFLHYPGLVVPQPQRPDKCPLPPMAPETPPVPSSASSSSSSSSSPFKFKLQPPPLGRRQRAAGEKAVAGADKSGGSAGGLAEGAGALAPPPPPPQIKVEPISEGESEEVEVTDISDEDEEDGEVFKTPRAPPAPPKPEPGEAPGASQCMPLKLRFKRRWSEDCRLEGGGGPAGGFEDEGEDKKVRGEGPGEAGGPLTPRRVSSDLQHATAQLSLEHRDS
The essentials: as §1

A further test deals with T8, ETV3L (Homo sapiens, UniProt Q6ZN32 1-361).
T8 sequence: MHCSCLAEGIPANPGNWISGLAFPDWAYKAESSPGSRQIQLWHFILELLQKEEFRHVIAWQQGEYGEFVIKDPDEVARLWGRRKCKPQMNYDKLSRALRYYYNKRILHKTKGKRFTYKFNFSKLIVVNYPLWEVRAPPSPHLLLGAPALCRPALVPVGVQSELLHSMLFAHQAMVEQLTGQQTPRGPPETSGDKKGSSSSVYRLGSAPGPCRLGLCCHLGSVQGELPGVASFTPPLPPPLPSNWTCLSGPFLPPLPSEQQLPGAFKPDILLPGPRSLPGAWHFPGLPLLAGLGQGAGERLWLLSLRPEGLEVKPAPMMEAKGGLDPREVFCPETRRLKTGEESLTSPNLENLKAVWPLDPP
The essentials:
as §1

The target in the next test is T9, ETS2 (Homo sapiens, UniProt P15036 1-469).
T9 sequence: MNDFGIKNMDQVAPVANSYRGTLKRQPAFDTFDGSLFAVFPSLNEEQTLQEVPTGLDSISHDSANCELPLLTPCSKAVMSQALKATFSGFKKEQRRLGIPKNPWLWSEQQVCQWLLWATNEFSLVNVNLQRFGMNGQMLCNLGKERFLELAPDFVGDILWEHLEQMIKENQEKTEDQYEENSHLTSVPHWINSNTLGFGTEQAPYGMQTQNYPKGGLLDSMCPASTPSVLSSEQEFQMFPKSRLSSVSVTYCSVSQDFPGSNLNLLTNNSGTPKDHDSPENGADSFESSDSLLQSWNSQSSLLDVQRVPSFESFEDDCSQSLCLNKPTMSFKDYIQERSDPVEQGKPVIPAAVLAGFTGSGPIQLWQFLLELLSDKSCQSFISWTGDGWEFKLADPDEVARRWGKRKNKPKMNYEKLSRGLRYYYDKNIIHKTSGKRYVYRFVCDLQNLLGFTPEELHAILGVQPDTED
The essentials: as §1

Another test concerns the target T10, ETV3 (Homo sapiens, UniProt P41162-2 1-143).
T10 sequence: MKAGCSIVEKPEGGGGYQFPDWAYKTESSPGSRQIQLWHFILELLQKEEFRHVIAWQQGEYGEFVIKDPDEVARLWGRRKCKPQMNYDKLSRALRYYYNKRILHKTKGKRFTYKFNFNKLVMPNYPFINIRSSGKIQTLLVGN
In short, it runs like this: as §1

Sequence of SPIB (Q01892 whole entry): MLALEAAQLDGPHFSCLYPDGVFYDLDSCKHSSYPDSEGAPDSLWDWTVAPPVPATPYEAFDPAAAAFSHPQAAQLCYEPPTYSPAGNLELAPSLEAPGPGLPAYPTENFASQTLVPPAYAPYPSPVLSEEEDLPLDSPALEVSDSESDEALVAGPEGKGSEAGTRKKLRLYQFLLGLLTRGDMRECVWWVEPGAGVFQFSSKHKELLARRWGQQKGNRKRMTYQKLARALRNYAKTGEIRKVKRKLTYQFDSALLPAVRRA
Sequence of ELF1 (P32519 whole entry): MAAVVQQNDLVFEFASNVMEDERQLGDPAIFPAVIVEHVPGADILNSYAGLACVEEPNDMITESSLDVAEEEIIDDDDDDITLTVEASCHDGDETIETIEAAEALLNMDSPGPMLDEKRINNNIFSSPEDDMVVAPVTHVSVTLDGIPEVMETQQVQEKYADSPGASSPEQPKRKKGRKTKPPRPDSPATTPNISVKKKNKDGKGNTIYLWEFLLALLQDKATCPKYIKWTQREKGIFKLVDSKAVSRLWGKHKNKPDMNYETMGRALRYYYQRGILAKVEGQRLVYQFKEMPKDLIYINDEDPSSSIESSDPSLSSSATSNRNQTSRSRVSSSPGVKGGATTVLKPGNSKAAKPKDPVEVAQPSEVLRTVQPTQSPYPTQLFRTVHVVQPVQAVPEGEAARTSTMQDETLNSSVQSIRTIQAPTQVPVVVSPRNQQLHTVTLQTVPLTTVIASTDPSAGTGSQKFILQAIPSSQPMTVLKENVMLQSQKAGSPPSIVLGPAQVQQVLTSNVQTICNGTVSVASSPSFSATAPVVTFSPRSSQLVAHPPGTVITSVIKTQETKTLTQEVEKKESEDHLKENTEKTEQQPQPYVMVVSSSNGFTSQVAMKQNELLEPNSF
Sequence of ELF4 (Q99607 whole entry): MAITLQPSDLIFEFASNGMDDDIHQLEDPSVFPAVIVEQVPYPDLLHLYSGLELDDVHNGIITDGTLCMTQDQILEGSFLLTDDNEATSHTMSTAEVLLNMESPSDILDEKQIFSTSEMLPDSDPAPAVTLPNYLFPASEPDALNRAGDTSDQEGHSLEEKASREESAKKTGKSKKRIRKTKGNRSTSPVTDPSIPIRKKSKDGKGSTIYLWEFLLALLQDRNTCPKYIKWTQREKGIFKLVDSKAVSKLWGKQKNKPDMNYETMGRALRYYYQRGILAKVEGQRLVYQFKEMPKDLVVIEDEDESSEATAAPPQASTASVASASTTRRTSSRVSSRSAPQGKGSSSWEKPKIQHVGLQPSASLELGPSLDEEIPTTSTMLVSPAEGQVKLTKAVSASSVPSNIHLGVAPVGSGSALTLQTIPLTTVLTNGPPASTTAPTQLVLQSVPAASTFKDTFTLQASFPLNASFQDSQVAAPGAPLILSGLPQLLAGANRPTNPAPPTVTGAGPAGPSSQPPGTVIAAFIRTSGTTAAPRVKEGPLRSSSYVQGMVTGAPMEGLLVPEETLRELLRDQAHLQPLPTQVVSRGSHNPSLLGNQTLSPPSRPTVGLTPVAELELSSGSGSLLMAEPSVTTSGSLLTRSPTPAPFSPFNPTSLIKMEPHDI

As for TGATAG, the binding signal with ELK1 was 1.07 fold enrichment (6-mer frequency, TF over GST control); with GABPA it was 1.03 fold enrichment (6-mer frequency, TF over GST control); in the test with ELF1, 1.09 fold enrichment (6-mer frequency, TF over GST control); with EHF it was 1.01 fold enrichment (6-mer frequency, TF over GST control); with SPIB, 1.05 fold enrichment (6-mer frequency, TF over GST control); in the test with ELK3 it was 1.09 fold enrichment (6-mer frequency, TF over GST control). Moreover, the binding signal is 1.05 fold enrichment (6-mer frequency, TF over GST control) in the test with SPIC; 1.03 fold enrichment (6-mer frequency, TF over GST control) in the test with ELF4; 1.02 fold enrichment (6-mer frequency, TF over GST control) in the test with ELK4; 1.04 fold enrichment (6-mer frequency, TF over GST control) with ERF; 1.05 fold enrichment (6-mer frequency, TF over GST control) with ETV3L; 1.06 fold enrichment (6-mer frequency, TF over GST control) with ETS2. Also, the binding signal with ETV3 was 1.05 fold enrichment (6-mer frequency, TF over GST control).
